Assay results reported in the supplement of paper PMC8285479.
Counter-ions that a name gives are not always drawn. ± gives the standard deviation of the averaged measurements. Whole data set: some 1,900 compounds, median “normalised cell viability (NPI; 0 = phenylarsine oxide control, 1 = DMSO control)” near 1, cut for the lowest 2% near 0.039. The sample as a whole holds a higher share of the lowest values than the screen did.

Tested on: NCI-H1944
Assay: normalised cell viability (NPI; 0 = phenylarsine oxide control, 1 = DMSO control) (fraction of DMSO control); NCI-H1944 is a non-small cell lung cancer line; higher = more viable cells (less compound toxicity)
Settings: 6 days
[1] = glucocorticoid arm: hydrocortisone 2.75 uM co-treatment, compound 1 µM
[2] = glucocorticoid arm: hydrocortisone 2.75 uM co-treatment, compound 5 µM
[3] = glucocorticoid arm: hydrocortisone 2.75 uM pre-treated 2 days and continued, compound 1 µM
[4] = glucocorticoid arm: hydrocortisone 2.75 uM pre-treated 2 days and continued, compound 5 µM
[5] = glucocorticoid arm: vehicle, compound 1 µM
[6] = glucocorticoid arm: vehicle, compound 5 µM
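Note: CTB read-out in 384-well plates, triplicate wells, NPI normalised per plate against 1 µM phenylarsine oxide (0) and 0.1% DMSO (1) controls.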

| Compound | normalised cell viability [1] | normalised cell viability [2] | normalised cell viability [3] | normalised cell viability [4] | normalised cell viability [5] | normalised cell viability [6] |
| --- | --- | --- | --- | --- | --- | --- |
| CCC(=O)N1CCN(c2ccc(-n3c(=O)ccc4cnc5ccc(-c6cnc7ccccc7c6)cc5c43)cc2C(F)(F)F)CC1 [Torin 1] | 0.4 ± 0.0087 | 0.383 ± 0.013 | 0.532 ± 0.018 | 0.518 ± 0.022 | 0.223 ± 0.023 | 0.286 ± 0.01 |
| Nc1ccc(-c2ccc3ncc4ccc(=O)n(-c5cccc(C(F)(F)F)c5)c4c3c2)cn1 [Torin 2] | 0.175 ± 0.0021 | 0.171 ± 0.0032 | 0.267 ± 0.012 | 0.299 ± 0.0097 | 0.0254 ± 0.002 | 0.0207 ± 0.0023 |
| O=C(O)[C@H]1C[C@H](C(=O)O)N1 (relative stereo) [trans-Azetidine-2,4-dicarboxylic acid] | 1.007 ± 0.0058 | 1.007 ± 0.0058 | 1.005 ± 0.0087 | 1.01 | 0.9843 ± 0.0025 | 0.9883 ± 0.0091 |
| CC(C)(C)c1cnc(CSc2cnc(NC(=O)C3CCNCC3)s2)o1 | 0.0382 ± 0.0034 | 0.036 ± 0.0061 | 0.148 ± 0.013 | 0.133 ± 0.018 | 0.00695 ± 0.0037 | 0.00933 ± 0.00035 |
| C=C(C)C(CC=C(C)C)CC12CC(CC=C(C)C)C(C)(C)C(CC=C(C)C)(C(=O)C(=C(O)c3ccc(O)c(O)c3)C1=O)C2=O (configuration not stated) [Garcinol] | 1 ± 0.012 | 1.01 ± 0.013 | 0.992 ± 0.014 | 0.997 ± 0.027 | 1.007 ± 0.0052 | 1.001 ± 0.01 |
| O=[N+]([O-])c1ccc(-c2nc(-c3ccc(F)cc3)c(-c3ccncc3)[nH]2)cc1 | 0.976 ± 0.019 | 0.903 ± 0.014 | 0.9707 ± 0.008 | 0.865 ± 0.019 | 0.996 ± 0.004 | 0.962 ± 0.051 |
| N#C/C(=C/c1ccc(O)c(O)c1)C(=O)NCc1ccccc1 [Tyrphostin AG 490] | 1.01 ± 0.016 | 1.03 ± 0.015 | 0.999 ± 0.028 | 1 ± 0.014 | 1.02 ± 0.01 | 1.02 ± 0.01 |
| C[C@H](Cc1ccc(O)c(O)c1)[C@@H](C)Cc1ccc(O)c(O)c1 | 0.996 ± 0.013 | 1.02 ± 0.02 | 0.998 ± 0.013 | 1.04 ± 0.058 | 1.013 ± 0.0058 | 1.02 ± 0.011 |
| CO/N=C(\C(=O)N[C@@H]1C(=O)N2C(C(=O)O)=C(CSc3nc(=O)c(O)nn3C)CS[C@H]12)c1csc(N)n1 [Ceftriaxone sodium salt] | 0.985 ± 0.0052 | 0.995 ± 0.025 | 0.849 ± 0.22 | 0.992 ± 0.0057 | 0.964 ± 0.0069 | 0.9743 ± 0.006 |
| Oc1ccc2ccccc2c1SSc1c(O)ccc2ccccc12 | 1.03 ± 0.01 | 1.08 ± 0.021 | 1.017 ± 0.0058 | 1.01 ± 0.028 | 1.013 ± 0.0058 | 1.04 ± 0.01 |
| CNc1nc(Nc2cnn(C3CCN(C4COC4)CC3F)c2Cl)ncc1C(F)(F)F (configuration not stated) | 1.02 ± 0.01 | 1.05 ± 0.023 | 1.04 ± 0.01 | 1.05 ± 0.01 | 1.007 ± 0.0058 | 1.007 ± 0.0058 |
| Cc1[nH]nc2ccc(-c3cncc(OC[C@@H](N)Cc4ccccc4)c3)cc12 | 0.452 ± 0.007 | 0.0555 ± 0.0049 | 0.792 ± 0.022 | 0.129 ± 0.0089 | 0.1 ± 0.012 | 0.0136 ± 0.0021 |
